Experimental findings from PubChem BioAssay (Tox21) are described below.

Molecules are shown by their SMILES. Inconclusive results are not listed. Where a call stands in place of a potency, no number is given. The source made the active and inactive calls. Calls follow the shape of the dose curve; as a rule, active = well fitted inhibition curve with a large enough effect in the repeat runs; inconclusive = weak or mixed curves; inactive = no such curve, though single readings can be large or run the other way.
Potency is read from the fitted curve at half-maximal effect.

For the assay, the target named is Cytochrome P450 3A4 (Homo sapiens) (UniProt P08684). Put plainly: Cytochrome P450 Family 3 Subfamily A Member 4 (CYP3A4) small molecule antagonists: luciferase reporter qHTS assay (AID 1671201). Also: nearly all actives have a fitted effect of over 50% in size. Particulars: P450-Glo CYP3A4 enzyme, luciferin luminescence, 1 h; series mostly up to 115 µM. An excerpt: National Center for Advancing Translational Sciences [NCATS]
Cytochrome P450 3A4 (Homo sapiens), sequence (P08684 whole entry, looked up): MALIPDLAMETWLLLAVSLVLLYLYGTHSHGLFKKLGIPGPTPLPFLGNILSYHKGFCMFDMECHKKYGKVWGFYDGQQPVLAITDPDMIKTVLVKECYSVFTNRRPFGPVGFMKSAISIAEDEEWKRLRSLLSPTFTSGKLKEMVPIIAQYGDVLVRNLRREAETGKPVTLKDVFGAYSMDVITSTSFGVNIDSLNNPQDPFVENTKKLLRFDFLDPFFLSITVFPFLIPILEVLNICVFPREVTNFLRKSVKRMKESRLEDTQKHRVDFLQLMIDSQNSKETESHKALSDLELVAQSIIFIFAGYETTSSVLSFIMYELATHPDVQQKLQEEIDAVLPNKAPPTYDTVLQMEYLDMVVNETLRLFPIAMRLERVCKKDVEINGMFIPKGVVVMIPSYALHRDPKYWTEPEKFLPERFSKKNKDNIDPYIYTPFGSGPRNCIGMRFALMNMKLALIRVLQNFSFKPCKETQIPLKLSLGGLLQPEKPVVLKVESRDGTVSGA
U.S. Environmental Protection Agency [EPA]
National Institutes of Environmental Health Sciences [NIEHS]
National Toxicology Program [NTP]
U.S. Food and Drug Administration [FDA]
Cytochrome P450 (CYP) enzymes are membrane-bound hemeproteins that play a key role in metabolism of drugs and xenobiotics. Evaluation of the effect of chemicals on CYP isozymes is useful to minimize the adverse drug reactions and toxicities in drug development process. Tox21 chemicals were tested for their effect on CYP enzyme activities by using P450-Glo (TM) screening systems (Promega Corporation, Madison, WI). These systems provide a luminescent method containing proluciferin substrates and are converted to luciferin products by CYP isozymes. The luciferin products formed are detected with a luciferin detection reagent, and the amount of light produced is proportional to CYP activity. P450-Glo (TM) CYP3A4 screening system (Catalog. No. V9910) was used to detect the compounds that interfere in CYP3A4 activity. The positive control compound used for CYP3A4 assay is ketoconazole (Sigma-Aldrich, St. Louis, MO).
Tox21 Assay Protocol Summary:
Two ul of enzyme-substrate mix was dispensed into medium binding white/solid 1536-well plates (Greiner Bio-One North America Inc., Monroe, NC) using a BioRaptr Flying Reagent Dispenser (FRD, Beckman Coulter, Brea, CA). Compounds dissolved in DMSO and positive control (ketoconazole) were transferred to the assay plates at 23 nl using a Pintool station (Wako, San Diego, CA). The assay plates were incubated at room temperature for 10 min. Then 2 ul of NADPH regeneration solution was added to each well of the assay plates using an FRD and incubated at room temperature for 1 h. The reaction was stopped by adding 4 ul of detection reagent using an FRD and after 20 min incubation at room temperature the luminescence signal was measured using a ViewLux plate reader (Perkin Elmer, Shelton, CT). Data were expressed as relative luminescence units.
Consider `CCCCOC(=O)CC#N`, for which the Potency result was “inactive”.

Take `Nc1nc(Cl)nc2c1ncn2[C@H]1C[C@H](O)[C@@H](CO)O1`: the Potency result is “inactive”.

For `CC(C)(C)NCC(O)COc1ccc(NC(=O)NC2CCCCC2)cc1` (stereo not given), the Potency result was “inactive”.

In the case of `Cc1c(Cl)cccc1[N+](=O)[O-]`, the Potency result is “inactive”.

Take `CC(C)(C)c1cc(C=O)cc(C(C)(C)C)c1O`: the Potency result is “inactive”.

As for `OCC(O)c1ccccc1` (stereo not given), the Potency result was “inactive”.

As to `CC1=CC(=C(c2ccc(N)cc2)c2ccc(N)cc2)C=CC1=N`, the Potency is 2.86 µM (active).

Turning to `CC1(C)CC(O)CC(C)(C)N1[O]`, the Potency result was “inactive”.

In the case of `O=C(OCCOCCOCCOC(=O)c1ccccc1)c1ccccc1`, the Potency result is “inactive”.

Turning to `Nc1ccc(F)cc1F`, the Potency entry was “inactive”.

Take `CC(O)CN` (stereo not given): the Potency result was “inactive”.

As for `CCCCOC(=O)C(C)Oc1ccc(Oc2ccc(C(F)(F)F)cn2)cc1` (stereo not given), the Potency result was “inactive”.

On to `CCCCCCCCCCCCCCCCN`, for which the Potency result was “inactive”.

With `COc1ccc(/C(C)=C/C(=O)O)c(OC)c1`, the Potency entry was “inactive”.

With `CC(C)Cc1nccs1`, the Potency entry is “inactive”.

Turning to `CCCC1CCCC(=O)O1` (stereo not given), the Potency was 39.9 µM (active).

Turning to `O=C1OC(=O)C2CC=CCC12` (stereo not given), the Potency result was “inactive”.

For the molecule `CC1(C)CC(=O)CC(C)(C)N1`, the Potency result was “inactive”.

For the molecule `OCCc1ccncc1`, the Potency was 28.3 µM (active).

As to `COC(=O)c1cc(Cl)ccc1[N+](=O)[O-]`, the Potency entry was “inactive”.

`C/C(=C\C(C)CC(C)CC(C)C)C1CC(=O)OC1=O` (stereo not given): the Potency entry is “inactive”.

In the case of `Cc1cc(N)n(-c2ccccc2)n1`, the Potency result was “inactive”.

As to `Cc1cc(C)c(C)c(O)c1`, the Potency entry was “inactive”.

On to `N#CCCCC(C#N)CCC#N` (stereo not given), for which the Potency entry is “inactive”.

In the case of `O=C1CCCN1CCO`, the Potency result was “inactive”.

With `Sc1nc(S)nc(S)n1`, the Potency result was “inactive”.

In the case of `C=CCCC`, the Potency result is “inactive”.

Consider `CC(C)=CCC/C(C)=C/C=N/O`, for which the Potency is 28.3 µM (active).

On to `CCCCCCCCCC(C)C=O` (stereo not given), for which the Potency entry was “inactive”.

Take `CCCCCCCCC(=O)OCC(C)OC(=O)CCCCCCCC` (stereo not given): the Potency entry is “inactive”.

As for `Cc1ccc(S(=O)(=O)NC(=O)NC2CCCC2)cc1`, the Potency result is “inactive”.

Turning to `CC/C=C\CCO`, the Potency entry was “inactive”.

Consider `CCCCC(CC)COCCC#N` (stereo not given), for which the Potency entry is “inactive”.

`CCCCCC1CCC(=O)O1` (stereo not given): the Potency entry is “inactive”.

Take `O=C(O)c1cc(C(=O)O)cc([N+](=O)[O-])c1`: the Potency result is “inactive”.

For the molecule `NC(=O)c1ccccc1C(N)=O`, the Potency was 63.5 µM (active).

Turning to `O=C1c2ccccc2C(=O)C1c1ccc2ccccc2n1`, the Potency was 1.77 µM (active).

For `Clc1nc2ccccc2nc1Cl`, the Potency result is “inactive”.

In the case of `CCCC1CCOC(C)S1` (stereo not given), the Potency result is “inactive”.

Take `CCCCCCCCCCCCCCCCC(=O)O`: the Potency result is “inactive”.
